Screening results deposited in PubChem by National Center for Advancing Translational Sciences (NCATS).
Six1-Eya2 blk: qHTS Assay for Inhibitors of the Six1/Eya2 Interaction. Homeobox protein SIX1 (Homo sapiens) + Protein phosphatase EYA2 (Homo sapiens), …. AlphaScreen GST-Six1/His-Eya2 binding, biochemical; active compounds read low. activity change, % (test concentration not listed). hit rate 0.56% among 360,000; in the data active means activity change below about -65%; inconclusive means mostly about -30% to -63%
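AlphaScreen luminescence read after one hour at 37 °C in darkness. Pin-transferred compounds met GST-Six1 and His-Eya2 protein (5X stock 250 nM/500 nM) plus glutathione donor and Ni-chelate acceptor beads (5X, 50 ug/mL).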
JMJD2A Tudor inh: qHTS Assay for Inhibitors of JMJD2A-Tudor Domain; Lysine-specific demethylase 4A (Homo sapiens), O75164; AlphaScreen JMJD2A-Tudor / H3K4me3 peptide binding; Potency, µM (doses to about 114 µM), hits mostly inhibitors; hit rate 4.4% among 390,000; AID 504339, 2011; further: nearly all actives have a fitted effect of over 50% in size
CtBP-E1A blk: qHTS Assay for Inhibitors of the CtBP/E1A Interaction; activity change, % (test concentration not listed); CtBP / adenovirus E1A interaction (AlphaScreen); hit rate 0.49% among 340,000; AlphaScreen GST-E1A/His-CtBP binding, 1536-well; active compounds read low; in the data active means activity change below about -65%; inconclusive means mostly about -30% to -63%
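Homogeneous bead-based format: GST-tagged E1A captured on glutathione donor beads, His-tagged CtBP on nickel acceptor beads; compounds precede bead addition by 2 h at 37 °C.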
HP1b binding inh: HTS for Inhibitors of HP1-beta Chromodomain Interactions with Methylated Histone Tails. AlphaScreen HP1-beta / biotin-H3K9me3 peptide binding. hit rate 0.56% among 390,000. Potency, µM (top dose mostly 114 µM), most hits filed as inhibitors. Chromobox protein homolog 1 (Homo sapiens), P83916. AID 540317, 2011; further: nearly all actives have a fitted effect of over 70% in size
Target sequence (P83916 whole entry, looked up): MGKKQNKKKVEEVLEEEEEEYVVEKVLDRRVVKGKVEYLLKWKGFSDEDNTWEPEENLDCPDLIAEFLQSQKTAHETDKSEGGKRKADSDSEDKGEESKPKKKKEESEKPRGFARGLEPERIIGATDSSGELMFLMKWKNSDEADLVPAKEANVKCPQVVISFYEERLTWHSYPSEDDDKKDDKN
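Compound inhibition of the preformed complex between 50 nM HP1-beta and 50 nM biotinylated H3K9me3 peptide was read by AlphaScreen. Buffer was PBS pH 7.4 with 0.01% Tween-20. Incubations ran 30 min at room temperature, with 10 ug/mL donor/acceptor beads.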
BAZ2B block: qHTS Assay for Inhibitors of BAZ2B; Bromodomain adjacent to zinc finger domain protein 2B (Homo sapiens), Q9UIF8; AlphaScreen BAZ2B-H3K14Ac peptide displacement; Potency, µM (highest dose often 114 µM), most hits filed as inhibitors; hit rate 4.4% among 360,000; AID 504333, 2011; further: nearly all actives have a fitted effect of over 60% in size
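BAZ2B 50 nM plus b-H3(5-23)K14Ac 50 nM, PBS pH 7.4/0.01% Tween-20, 30 min RT; compound added (max 110 uM), 30 min RT; streptavidin donor/Ni-chelate acceptor beads 10 ug/mL final, 20 min dark; AlphaScreen read.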
G9a inh: qHTS Assay for Inhibitors of Histone Lysine Methyltransferase G9a. G9a H3K9 monomethylation, AlphaScreen, 2 h. Histone-lysine N-methyltransferase EHMT2 (Homo sapiens), Q96KQ7. AID 504332, 2011. hit rate 8.8% among 350,000. Potency, µM (doses to about 102 µM), hits mostly inhibitors; further: nearly all actives have a fitted effect of over 75% in size
Target sequence (Q96KQ7 913-1193 limits assumed): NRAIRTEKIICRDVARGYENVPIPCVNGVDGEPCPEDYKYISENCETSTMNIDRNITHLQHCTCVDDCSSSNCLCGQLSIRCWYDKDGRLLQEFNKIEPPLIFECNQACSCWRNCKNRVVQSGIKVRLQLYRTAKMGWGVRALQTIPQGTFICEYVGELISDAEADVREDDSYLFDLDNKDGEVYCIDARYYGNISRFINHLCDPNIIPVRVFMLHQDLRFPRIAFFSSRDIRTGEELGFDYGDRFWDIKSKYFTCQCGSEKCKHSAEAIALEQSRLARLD
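Signal arises when biotinylated H3K9 peptide, once monomethylated, bridges streptavidin donor and antibody-captured acceptor beads. Enzyme at 20 nM was preincubated 15 min with test compounds; peptide 500 nM and SAM 20 uM then reacted for 2 h.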
Hits are given with their value; n = inactive; u = inconclusive; x = no result given; [ ] = another dose, or the depositor's remark. The list is not random: actives were taken first. Their share in the collection is about 10%. Unless noted, the call rests on the fitted dose curve; in most records, active means well fitted inhibition curve with a large enough effect; inconclusive means small, poorly fitted or top-dose-only effect; inactive means no such curve, though single readings can be large or run the other way.

SMILES	Six1-Eya2 blk	JMJD2A Tudor inh	CtBP-E1A blk	HP1b binding inh	BAZ2B block	G9a inh
COc1ccc(S(=O)(=O)NCCN2CCOCC2)cc1[N+](=O)[O-]	n	n	n	n	n	50.1µM
O=C1OC(c2ccc(F)cc2)=C/C1=C\c1ccc([N+](=O)[O-])o1	x	x	x	x	45µM	10µM
COc1ccc(Br)cc1C(=O)NC(=S)Nc1ccc(CN2CCOCC2)cc1	n	u	u	n	25µM	n[0.0925 µM]
CC1=NN(c2ccccc2)C(=O)C1C(=O)c1cc([N+](=O)[O-])cc([N+](=O)[O-])c1 (stereo not given)	n	n	n	n	u	11µM
CCOc1ccc(NC(=O)CCNC(=O)Cn2cnc3ccccc3c2=O)cc1	n	n	n	n	n	n
CCC(C)[C@H](NC(=O)c1cc2cc(Cl)ccc2n1C)C(=O)N1CCC[C@H]1C(=O)O (stereo not given in full)	n	n	n	n	n	u
Cc1cc(Cl)ccc1OC(C)C(=O)Nc1ccc(C(=O)Nc2ccccc2C(=O)O)cc1 (stereo not given)	n	n	n	n	u	x
CC(=O)c1ccc(C(=O)Nc2nnc(-c3ccc(Cl)cc3)o2)cc1	n	n	u	n	u	n
CCc1c(C)c(C#N)c2[nH]c3ccccc3n2c1=S	n	5.6µM	n	20µM	35µM	x
O=C(CSCC(=O)NN=Cc1ccccc1O)NN=Cc1ccccc1O	-83	n	n	n	x	x
CN(C)CCOC(=O)CC12CC3CC(C1)CC(CC(=O)OCCN(C)C)(C3)C2	n	n	n	n	n	n
Cc1ccc(CNC(=O)CCCc2nnc3n(C)c(=O)c4sccc4n23)cc1	x	n	x	n	n	n
O=C(NCc1ccc2c(c1)OCO2)c1cccc(C(=O)NCc2ccc3c(c2)OCO3)c1	n	n	n	n	x	n
CC(=O)N1c2ccccc2CC1C(=O)N1CCN(c2cccc(C)c2C)CC1 (stereo not given)	x	n	x	n	n	n[12.7 µM]
Cc1cc2ccccn2c1C(=O)c1nc(N2CCOCC2)ncc1Cl	n	u	n	n	u	71µM
Cc1ccc2sc(-c3ccc(NC(=O)/C=C\C(=O)O)cc3)nc2c1	n	n	n	n	x	50µM
COc1ccc(NC(=O)CN(C)C(=O)C23CC4CC(CC(C4)C2)C3)cc1	n	n	n	n	n	n
CC(=O)C1=C(C)OC(N)=C(C#N)C1c1cc2cc(C)c(C)cc2nc1Cl (stereo not given)	n	n	n	n	n	u
COc1ccccc1-[n+]1c(C)cc(/C=C2\Sc3ccccc3N2C)cc1C	n	n	x	n	n	u
CCC(C)NCCOCCOc1ccc(Cl)c2ccccc12 (stereo not given)	n	n	n	n	u	12.6µM
CCc1cccc(CC)c1NC(=O)C(CC)n1nc(C)n2c(cc3cc(C)ccc32)c1=O (stereo not given)	x	n	x	n	n	n
Cc1cccc2cc(C(c3nnnn3C(C)(C)C)N(Cc3ccco3)CC3CCCO3)c(=O)[nH]c12 (stereo not given)	n	25µM	n	16µM	50µM	50µM
FC(F)(F)c1ccccc1-n1c(CN2CCCCC2)n[nH]c1=S	n	22.4µM	n	n	n	20µM
CCOc1cc(CNc2cccc3[nH]c(C)nc23)ccc1OC	n	u	n	n	u	50µM
CN1C(=O)c2oc3ccccc3c(=O)c2C1c1ccncc1 (stereo not given)	n	56.2µM	n	n	n	8.91µM
CCn1c2ccc(C)cc2c2nnc(SCCN3CCCCC3)nc21	n	n	n	n	n	n
COc1ccc(-c2cn3cc(C)ccc3n2)cc1F	n	20µM	n	n	u	n[12.7 µM]
